Data: PubChem BioAssay (NCI)
The panel holds about 83,000 compounds, 20% with a hit somewhere; the sample as a whole holds those more often.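 48-hour exposure, single concentration, 96-well plates; percent growth endpoint where 0 means no net growth. Active: below 10.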 Unmarked numbers belong to inactive results. Activity calls are given as the source filed them.

Each compound was assayed on HL-60(TB) leukemia (assay: NCI-60 one-dose screen, 48 h (100 = growth as untreated, 0 = no growth, -100 = all killed)). Settings: 10 µM unless noted.

Which growth does the source give for `Cc1cc(C)n(-c2nc(-c3cccs3)c(C#N)c(=O)[nH]2)n1` here?
Its growth is 94.4%.

`Cn1cc(-c2nnc(-c3cn(C)c4ncccc34)s2)c2ccccc21` was tested. Which growth did it give?
Its growth is 27.8%.

With `CCN(CC)CC(=O)Nc1cccc(C(=O)OC(C)C)c1` as the compound, how does the growth read?
The growth was 93%.

Which growth does the source give for `COc1cc(C2=C(c3cn(C)c4ccccc34)COC2=O)cc(OC)c1OC` here?
Its growth is -1.28% (active).

How did the growth turn out when `N#Cc1c(Nc2ccccc2)nc2n(c1=O)-c1ccccc1Sc1ccccc1-2` was run?
Its growth is 79.6%.
